Records with an inconclusive call do not appear. Unmarked numbers belong to inactive results. The call rests on the fitted dose curve; in most records, active means well fitted cell-killing curve with a large enough effect in the repeat runs; inconclusive means weak or mixed curves, or effect the other way; inactive means flat fitted curve, though single readings scatter.
On the % scale 0 is the no-effect control and ±100 the full control effect.

This test in a line: qHTS assay to identify small molecule antagonists of the estrogen receptor alpha (ER-alpha) signaling pathway using the BG1 cell line in the presence of 0.1 nM 17-beta-estradiol - cell viability counter screen (AID 1259241). Further: nearly all actives have a fitted effect of over 40% in size. The following applies: VM7Luc4E2 (BG1) viability, CellTiter-Fluor protease, 22 h, 0.1 nM estradiol agonist added; series mostly up to 92.4 µM; activity change, negative = cytotoxicity: at the top concentration. The text has this: National Center for Advancing Translational Sciences [NCATS]
NIH Chemical Genomics Center [NCGC]
U.S. Environmental Protection Agency [EPA]
National Institutes of Environmental Health Sciences [NIEHS]
National Toxicology Program [NTP]
U.S. Food and Drug Administration [FDA]
Estrogen receptor (ER), a member of the nuclear hormone receptor plays an important role in development, metabolic homeostasis and reproduction. Two subtypes of ER, ER-alpha and ER-beta, have similar expression patterns with some uniqueness in both types. Endocrine disrupting chemicals (EDCs) and their interactions with steroid hormone receptors like ER causes disruption of normal endocrine function. Therefore, it is important to understand the effect of environmental chemicals in ER signaling pathway. For identifying ER antagonists, VM7Luc4E2 cell line was used to screen against Tox21 compound libraries.
VM7Luc4E2 cell line (provided by Denison MS, University of California) endogenously express full-length ER-alpha and is stably transfected with a plasmid containing four estrogen responsive elements (ERE) upstream of a luciferase reporter gene. The current screening for identification of ER-alpha inhibitors against Tox21 compound libraries used lower concentration (0.1 nM) of 17beta-Estradiol as a stimulator. The cytotoxicity of the Tox21 compound libraries against VM7Luc4E2 cell line was tested by measuring live-cell protease activity using CellTiter-Fluor assay in the same wells.
Tox21 Assay Protocol Summary:
VM7Luc4E2 cells were cultured in phenol red free assay medium containing 10% charcoal stripped FBS for 5 days prior to the assay. The cells were dispensed at 4,000 cells/well in 4 uL of assay medium into white wall/solid-bottom 1536-well plates (Corning Life Sciences, Corning, NY) using a Multidrop Combi (ThermoFisher Scientific, Waltham, MA) dispenser. After the assay plates were incubated at 37C and 5% CO2 for 24 hr, 23 nL of compounds dissolved in DMSO, positive controls or DMSO only was transferred to the assay plates by a Pintool station (Kalypsys, San Diego, CA). The transfer of compounds was followed by the addition of 1 uL of 0.1 nM (final concentration) agonist (17beta-Estradiol)/assay medium using a Flying Reagent Dispenser (FRD, Aurora Discovery, San Diego, CA). The plates were incubated at 37C and 5% CO2 for 22 hr. For cytotoxicity assay, 1 uL of CellTiter-Fluor reagent (Promega Corporation, Madison, WI) was added to each well using the FRD and after 30 min incubation at 37C and 5% CO2, The fluorescence intensity was measured using ViewLux plate reader (PerkinElmer, Shelton, CT).
Background: qHTS replaces the single test concentration by a dilution series.
Turning to `CN(C)CCCNCCC#N`, the “activity change, negative = cytotoxicity” value was 0.653%.

Regarding `O=S(=O)(O)SSS(=O)(=O)O`, the “activity change, negative = cytotoxicity” value was 1.71%.

Turning to `CC(C)C(=O)c1ccccc1`, the “activity change, negative = cytotoxicity” value is 4.57%. In the case of `CCCCOC(=O)[C@@H](C)Oc1ccc(Oc2ccc(C(F)(F)F)cn2)cc1` it was 4.54%; in that of `O=C(O)c1ccc(OCCN2CCCCC2)cc1`, -1.24% [at 42.5 µM]; in that of `C[C@H]1O[C@H](O[C@H]2[C@H](O)[C@@H](O)[C@@H](O[C@H]3[C@H](O)[C@@H](O)[C@H](O)O[C@@H]3CO)O[C@@H]2CO)[C@H](O)[C@@H](O)[C@@H]1N[C@H]1C=C(CO)[C@@H](O)[C@H](O)[C@H]1O`, 6.96% [at 42.5 µM]. Next, `CCC(=O)c1ccc(O)cc1`: 6% [at 42.5 µM]. In the case of `COc1cc2c(Nc3ccc(Br)cc3F)ncnc2cc1OCC1CCN(C)CC1`, the “activity change, negative = cytotoxicity” value was 4.76% [at 42.5 µM].

As to `CCCCCCCCCCCCCCCCCCN(C)C`, the “activity change, negative = cytotoxicity” value is -1.83% [at 42.5 µM]. Next, `Cc1cccc(NC(=S)N(C)C)c1`: -8.46%. Regarding `Oc1ccccc1Cc1ccccc1O`, the “activity change, negative = cytotoxicity” value is 0.374%. In the case of `CN=C(NC#N)NCCSCc1csc(N=C(N)N)n1` it was -4.19% [at 42.5 µM]; in that of `C=CCOc1c(Br)cc(Br)cc1Br`, 1.29%; in that of `O=C(O)CCNC(=O)c1ccccc1`, 2.95% [at 42.5 µM]. As to `CCCCCCCC[Si](OCC)(OCC)OCC`, the “activity change, negative = cytotoxicity” value is 3.13%. In the case of `CCCCCC(=O)OCC` it was -2.13%; in that of `C=CCOC(=O)c1ccc(C(=O)OCC=C)c(C(=O)OCC=C)c1`, 0.497%; in that of `C=C[Si](C)(C)O[Si](C)(C)C=C`, -1.09%. Consider `CC(=O)Nc1ncc([N+](=O)[O-])s1`, for which the “activity change, negative = cytotoxicity” value is -18.1% [at 42.5 µM]. With `CCCCCCCC/C=C\CCCCCCCC(=O)OC[C@@H](O)[C@H]1OC[C@H](O)[C@H]1O`, the “activity change, negative = cytotoxicity” value was 0.211%. `O=c1[nH]c(=O)c2[nH]c(=O)[nH]c2[nH]1`: the activity change, negative = cytotoxicity was 0.489% [at 8.39 µM]. Next, `COc1ccc(NS(=O)(=O)c2ccc(N)cc2)nn1`: 13.8% [at 42.5 µM]; `O=C(Oc1ccccc1C(=O)O)c1ccccc1O`: -1.1% [at 42.5 µM]. Next, `COc1ccc(OC)c(NC(=O)CC(C)=O)c1`: -0.987%; `FC(F)(F)c1ccc(Cl)cc1Cl`: 0%; `CN[C@@H]1[C@@H](O)[C@@H](O[C@@H]2[C@H](O)[C@H](O[C@H]3OC(CN)=CC[C@H]3N)[C@@H](N)C[C@H]2N)OCC1(C)O` (stereo not given in full): 2.04% [at 42.5 µM]. In the case of `CC1=CC[C@H](CC=O)C1(C)C` it was 0.127%; in that of `OC(CCN1CCCCC1)(c1ccccc1)c1ccccc1`, -14% [at 42.5 µM]. As for `CC(C)CCC(=O)CCC(C)C`, the “activity change, negative = cytotoxicity” value is -3.91%. In the case of `COCCOCCOCCOC` it was -4.94%; in that of `Cc1c(C(C)C)c(=O)n(-c2ccccc2)n1C`, 1.21% [at 42.5 µM]. On to `CCC(C)N` (stereo not given), for which the “activity change, negative = cytotoxicity” value was 11.8%. Next, `C=CC(C)(O)CC/C=C(\C)CC` (stereo not given): -0.402%. Next, `CCN(CC)C(=O)C1CN2CCc3cc(OC)c(OC)cc3C2CC1OC(C)=O` (stereo not given): 0.393% [at 42.5 µM]; `Nc1cc(Cl)cc(S(=O)(=O)O)c1O`: 1.51%; `NC(=O)C1(N2CCCCC2)CCN(CCCC(=O)c2ccc(F)cc2)CC1`: -7.65% [at 42.5 µM]. In the case of `CC(C)SCc1ccco1` it was 0.514% [at 42.5 µM]. As to `Nc1ccc(S(=O)(=O)Nc2ccccn2)cc1`, the “activity change, negative = cytotoxicity” value is 1.71% [at 42.5 µM]. In the case of `CC(C)COC(=O)COc1ccc(Cl)cc1Cl` it was 1.93%. Next, `COC(OC)C(C)c1ccccc1` (stereo not given): -8.42%.

Source of the values: PubChem BioAssay (Tox21).
